Reference: PubChem BioAssay (NCATS)
Records with an inconclusive call do not appear. Activity calls are given as the source filed them. Calls follow the shape of the dose curve; as a rule, active = well fitted curve in the direction sought with a large enough effect; inconclusive = small, poorly fitted or top-dose-only effect, or another doubt; inactive = no such curve, though single readings can be large; an effect the other way counts as inactive or inconclusive.

Columns and labels:
[1] = qHTS of pediatric cancer cell lines to identify multiple opportunities for drug repurposing: Primary screen for Saos-2 cells (AID 1347097); details: Saos-2 viability, CellTiter-Glo ATP luminescence, 48 h; series mostly up to 46 µM; also: nearly all actives have a fitted effect of over 40% in size; also: potency is read from the fitted curve at half-maximal effect
Summary of the method: (§1)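 ATP-based luminescence (CellTiter-Glo) quantifies viability after a 48-hour exposure. Compounds are dosed across 8 or 11 final concentrations; DMSO and 2.3 µM bortezomib serve as controls.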

[2] = qHTS of pediatric cancer cell lines to identify multiple opportunities for drug repurposing: Primary screen for SK-N-SH cells (AID 1347098); details: SK-N-SH viability, CellTiter-Glo luminescence, 48 h; series mostly up to 57 µM; also: nearly all actives have a fitted effect of over 65% in size; also: potency is read from the fitted curve at half-maximal effect
Summary of the method: (§2)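 Cells (500-1,000/well) rested 5 h, then received compounds for 48 h; metabolically active cells were measured by CellTiter-Glo luminescence. Final concentrations spanned up to 46 µM (MIPE, 11-point) or 0.59 nM-46 µM (NPC, 8-point) in primary screens, 11-point in follow-ups.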

[3] = qHTS of pediatric cancer cell lines to identify multiple opportunities for drug repurposing: Primary screen for NB1643 cells (AID 1347099); details: NB1643 neuroblastoma viability, CellTiter-Glo luminescence, 48 h; series mostly up to 46 µM; also: nearly all actives have a fitted effect of over 50% in size; also: potency is read from the fitted curve at half-maximal effect
Summary of the method: as §1

[4] = qHTS of pediatric cancer cell lines to identify multiple opportunities for drug repurposing: Primary screen for BT-12 cells (AID 1347101); details: BT-12 viability, CellTiter-Glo luminescence, 48 h; series mostly up to 57.3 µM; also: nearly all actives have a fitted effect of over 25% in size; also: potency is read from the fitted curve at half-maximal effect
Summary of the method: as §2

[5] = qHTS of pediatric cancer cell lines to identify multiple opportunities for drug repurposing: Primary screen for Rh18 cells (AID 1347102); details: Rh18 rhabdomyosarcoma viability, CellTiter-Glo luminescence, 48 h; series mostly up to 46 µM; also: nearly all actives have a fitted effect of over 65% in size; also: potency is read from the fitted curve at half-maximal effect
Summary of the method: (§3)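 Cells (500-1,000/well) in growth media were settled 5 h at 37 degrees C, then given compounds for 48 h. Viability was read as CellTiter-Glo luminescence. Primary runs used MIPE at 11 points (0.78 nM-46 µM) and NPC at 8 points (0.59 nM-46 µM); follow-ups used 11 points.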

[6] = qHTS of pediatric cancer cell lines to identify multiple opportunities for drug repurposing: Primary screen for OHS-50 cells (AID 1347103); details: OHS-50 osteosarcoma viability, CellTiter-Glo luminescence, 48 h; series mostly up to 57.3 µM; also: nearly all actives have a fitted effect of over 40% in size; also: potency is read from the fitted curve at half-maximal effect
Summary of the method: as §2

[7] = qHTS of pediatric cancer cell lines to identify multiple opportunities for drug repurposing: Primary screen for RD cells (AID 1347104); details: RD rhabdomyosarcoma viability, CellTiter-Glo luminescence, 48 h; series mostly up to 46 µM; also: nearly all actives have a fitted effect of over 55% in size; also: potency is read from the fitted curve at half-maximal effect
Summary of the method: as §1

[8] = qHTS of pediatric cancer cell lines to identify multiple opportunities for drug repurposing: Primary screen for MG 63 (6-TG R) cells (AID 1347105); details: MG 63 (6-TG R) viability, CellTiter-Glo, 48 h; series mostly up to 46 µM; also: nearly all actives have a fitted effect of over 50% in size
Summary of the method: as §1

[9] = qHTS of pediatric cancer cell lines to identify multiple opportunities for drug repurposing: Primary screen for control Hh wild type fibroblast cells (AID 1347106); details: Hh wild-type fibroblast viability, CellTiter-Glo luminescence, 48 h; series mostly up to 46 µM;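 also: a drop in luminescence marks cytotoxicity and a rise apparent proliferation; nearly all actives have a fitted effect of over 55% in size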
Summary of the method: as §3

[10] = qHTS of pediatric cancer cell lines to identify multiple opportunities for drug repurposing: Primary screen for Rh30 cells (AID 1347107); details: Rh30 rhabdomyosarcoma viability, CellTiter-Glo luminescence, 48 h; series mostly up to 46 µM; also: nearly all actives have a fitted effect of over 75% in size
Summary of the method: as §3

[11] = qHTS of pediatric cancer cell lines to identify multiple opportunities for drug repurposing: Primary screen for Rh41 cells (AID 1347108); details: Rh41 rhabdomyosarcoma viability, CellTiter-Glo luminescence, 48 h; series mostly up to 46 µM;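 also: luminescence drop marks cytotoxic hits; nearly all actives have a fitted effect of over 70% in size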
Summary of the method: as §1

[12] = qHTS of pediatric cancer cell lines to identify multiple opportunities for drug repurposing: Primary screen for LAN-5 cells (AID 1347100); details: LAN-5 neuroblastoma viability, CellTiter-Glo luminescence, 48 h; series mostly up to 46 µM; also: potency is read from the fitted curve at half-maximal effect
Summary of the method: as §3

[13] = qHTS of pediatric cancer cell lines to identify multiple opportunities for drug repurposing: Confirmatory screen for NB1643 cells (AID 1347109); details: NB1643 neuroblastoma cell viability; series mostly up to 45.9 µM; also: nearly all actives have a fitted effect of over 45% in size; also: potency is read from the fitted curve at half-maximal effect
Summary of the method: as §3

[14] = qHTS of pediatric cancer cell lines to identify multiple opportunities for drug repurposing: Confirmatory screen for A673 cells (AID 1347110); details: A673 Ewing sarcoma cell viability; series mostly up to 45.9 µM;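 also: potency is read from the fitted curve at half-maximal effect; cells exposed to compound for 48 h before the viability read; nearly all actives have a fitted effect of over 65% in size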
Summary of the method: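 qHTS titration format: primary MIPE 0.78 nM-46 µM (11 pts), NPC 0.59 nM-46 µM; confirmation 11 pts. 48 h, CTG luminescence.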

[15] = qHTS of pediatric cancer cell lines to identify multiple opportunities for drug repurposing: Confirmatory screen for SK-N-MC cells (AID 1347111); details: SK-N-MC cell viability; series mostly up to 45.9 µM;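 also: potency is read from the fitted curve at half-maximal effect; cells exposed to compound for 48 h before the readout; nearly all actives have a fitted effect of over 70% in size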
Summary of the method: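 Metabolically active cells were quantified by ATP-dependent luminescence (CellTiter-Glo, 15 min at room temperature) following 48 h treatment. Cells had been plated at 500-1,000 per well and settled for 5 h beforehand.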

[16] = qHTS of pediatric cancer cell lines to identify multiple opportunities for drug repurposing: Confirmatory screen for BT-12 cells (AID 1347112); details: BT-12 rhabdoid tumor cells, viability; series mostly up to 45.9 µM; also: nearly all actives have a fitted effect of over 55% in size; also: potency is read from the fitted curve at half-maximal effect
Summary of the method: as §3

[17] = qHTS of pediatric cancer cell lines to identify multiple opportunities for drug repurposing: Confirmatory screen for LAN-5 cells (AID 1347113); details: LAN-5 neuroblastoma cell viability; series mostly up to 45.9 µM; also: nearly all actives have a fitted effect of over 65% in size; also: potency is read from the fitted curve at half-maximal effect
Summary of the method: as §3

[18] = qHTS of pediatric cancer cell lines to identify multiple opportunities for drug repurposing: Confirmatory screen for NB-EBc1 cells (AID 1347115); details: NB-EBc1 neuroblastoma cells, viability (cytotoxicity); series mostly up to 45.9 µM;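 also: cells exposed to compound for 48 h before the viability read; nearly all actives have a fitted effect of over 45% in size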; also: potency is read from the fitted curve at half-maximal effect
Summary of the method: as §3

[19] = qHTS of pediatric cancer cell lines to identify multiple opportunities for drug repurposing: Confirmatory screen for SJ-GBM2 cells (AID 1347116); details: SJ-GBM2 glioblastoma cells, viability; series mostly up to 45.9 µM; also: nearly all actives have a fitted effect of over 60% in size; also: potency is read from the fitted curve at half-maximal effect
Summary of the method: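 Viability measured as metabolically active cells via CellTiter-Glo luminescence following 48 hours of compound exposure, 11-point dilutions in confirmatory testing. 500-1,000 cells/well plated 5 hours before dosing; controls were DMSO and 2.3 µM bortezomib.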

[20] = qHTS of pediatric cancer cell lines to identify multiple opportunities for drug repurposing: Confirmatory screen for BT-37 cells (AID 1347117); details: BT-37 pediatric cancer cells, viability; series mostly up to 45.9 µM; also: nearly all actives have a fitted effect of over 55% in size; also: potency is read from the fitted curve at half-maximal effect
Summary of the method: as §3

Measured: Potency

C[C@H]1C[C@H](O)c2ccsc2S1(=O)=O
inactive: [1] | [2] | [3] | [4] | [5] | [6] | [7] | [8] | [9] | [10] | [11]

Cc1cc(OCCOCC[N+](C)(C)Cc2ccccc2)ccc1C(C)(C)CC(C)(C)C
active: [1] 13.3 µM | [2] 34.4 µM | [12] 21.1 µM | [4] 6.17 µM | [5] 10.6 µM | [7] 18.8 µM | [13] 8.27 µM | [14] 1.04 µM | [15] 2.61 µM | [16] 13.1 µM | [17] 9.27 µM | [18] 16.5 µM | [19] 14.7 µM | [20] 10.4 µM
inactive: [3] | [9]

CC(=O)N1CCN(c2ccc(O)cc2)CC1
inactive: [1] | [2] | [3] | [12] | [4] | [6] | [7] | [8] | [9] | [10] | [11]

CC(C)C[C@@H]1[C@H](c2ccccc2)OC(=O)N1CCCN1CCCCCC1
inactive: [1] | [2] | [3] | [12] | [5] | [8] | [9] | [10] | [11]

CC(C)C(=O)Nc1cccc(C(F)(F)F)c1
inactive: [1] | [2] | [3] | [12] | [4] | [6] | [7] | [8] | [9] | [11]

CCOC(=O)NNc1ccc(N(CC)CC(C)O)nn1 (configuration not stated)
inactive: [1] | [2] | [3] | [4] | [5] | [6] | [7] | [8] | [9] | [10]

CCOC(=O)N1CCC(n2c(=O)[nH]c3cc(Cl)ccc32)CC1
inactive: [1] | [2] | [3] | [12] | [5] | [7] | [8] | [9] | [10]

CC(C)(C)c1ccc(O)c(O)c1
active: [1] 48.6 µM | [2] 25 µM | [3] 17.2 µM | [12] 19.3 µM | [4] 25.2 µM | [7] 8.63 µM

COc1ccc2nc(SCc3ncc(C)c(OC)c3C)[nH]c2c1
inactive: [1] | [2] | [3] | [4] | [5] | [6] | [7] | [8] | [9] | [10] | [11]

CC(=O)c1cc2ccccc2s1
inactive: [1] | [2] | [3] | [12] | [4] | [6] | [7] | [8] | [9] | [10] | [11]

CCCCCOc1ccc(C2SC(=O)NC2=O)cc1OCC (configuration not stated)
inactive: [1] | [2] | [3] | [12] | [5] | [7] | [8] | [9] | [10] | [11]

CC(=O)N(c1onc(C)c1C)S(=O)(=O)c1ccc(N)cc1
inactive: [1] | [2] | [3] | [4] | [5] | [6] | [7] | [8] | [9] | [10] | [11]

Nc1nnnn1-c1ccccc1
inactive: [1] | [2] | [12] | [4] | [5] | [6] | [7] | [8] | [9] | [10] | [11]

O=C1CC2(CCCC2)CC(=O)N1
inactive: [1] | [2] | [3] | [4] | [5] | [6] | [7] | [8] | [9] | [10] | [11]

CC(=O)OCC(=O)Nc1cc(C#N)cc(NC(=O)COC(C)=O)c1Cl
inactive: [1] | [2] | [3] | [4] | [5] | [6] | [7] | [8] | [9] | [10] | [11]

O=C(Oc1ccccc1)c1cccc(C(=O)Oc2ccccc2)c1
inactive: [1] | [2] | [3] | [4] | [5] | [6] | [7] | [8] | [10]

CO/N=C(/C(=O)N[C@@H]1C(=O)N2C(C(=O)O)=C(Cn3nnc(C)n3)CS[C@H]12)c1csc(N)n1
inactive: [1] | [2] | [3] | [4] | [5] | [6] | [7] | [11]

CC(=O)[C@@]1(O)CC[C@H]2[C@@H]3C[C@H](C)C4=CC(=O)CC[C@]4(C)[C@H]3CC[C@@]21C
active: [6] 27.6 µM | [14] 0.261 µM | [15] 4.14 µM | [19] 1.17 µM
not listed: [4] | [9] | [12] | [16]
inactive: all other assays above

Nc1nc2ccccc2n1Cc1ccc(F)cc1
inactive: [1] | [2] | [3] | [5] | [7] | [8] | [10]
active: [6] 17.4 µM

CCC(=O)Oc1ccc2c(c1)CC[C@@H]1[C@@H]2CC[C@@]2(C)[C@H]1C[C@@H](OC(=O)CC)[C@@H]2OC(=O)CC
inactive: [1] | [2] | [3] | [4] | [5] | [7] | [8] | [9] | [10] | [11]

Cc1ccc(C(=O)Oc2ccc(C(O)CNC(C)(C)C)cc2OC(=O)c2ccc(C)cc2)cc1 (configuration not stated)
inactive: [1] | [2] | [5] | [9] | [10] | [16] | [18] | [19] | [20]
active: [3] 0.001 µM | [4] 6.17 µM | [14] 0.0928 µM | [15] 11.7 µM
